Bioassay records (PubChem)
In the library only some 9.2% were active in any assay of this set; here they are far more common.
ELG1 genotox – qHTS screen for small molecules that induce genotoxicity in human embryonic kidney (HEK293T) cells expressing luciferase-tagged ELG1. HEK293T ELG1-luciferase reporter, luminescence, 16 h. Potency, µM (doses to about 46 µM), inactives show at the highest dose activity change, positive = activation, hits mostly activators. 330,000 compounds, 1.3% hits. AID 504466, 2011; further: % of control where 0% means no effect; nearly all actives have a fitted effect of over 60% in size
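Screening used a luciferase reporter fused to human ELG1 in HEK293T cells. Luminescence was read on a CCD plate imager after 16 hr exposure and 30 min ONE-Glo incubation.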
FLuc modulator – qHTS profiling assay for firefly luciferase inhibitor/activator using purifed enzyme and Km concentrations of substrates (counterscreen for miR-21 project). AID 588342, 2011. 360,000 compounds, 6.9% hits. Potency, µM (titrated, usually from 57.5 µM), for inactives: at the top dose activity change, negative = inhibition, hits mostly inhibitors. purified FLuc, Km substrates, luminescence inhibition;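 further: plate controls were vehicle for no effect and reference inhibitor for full effect; nearly all actives have a fitted effect of over 55% in size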
Target sequence (P08659 whole entry, looked up): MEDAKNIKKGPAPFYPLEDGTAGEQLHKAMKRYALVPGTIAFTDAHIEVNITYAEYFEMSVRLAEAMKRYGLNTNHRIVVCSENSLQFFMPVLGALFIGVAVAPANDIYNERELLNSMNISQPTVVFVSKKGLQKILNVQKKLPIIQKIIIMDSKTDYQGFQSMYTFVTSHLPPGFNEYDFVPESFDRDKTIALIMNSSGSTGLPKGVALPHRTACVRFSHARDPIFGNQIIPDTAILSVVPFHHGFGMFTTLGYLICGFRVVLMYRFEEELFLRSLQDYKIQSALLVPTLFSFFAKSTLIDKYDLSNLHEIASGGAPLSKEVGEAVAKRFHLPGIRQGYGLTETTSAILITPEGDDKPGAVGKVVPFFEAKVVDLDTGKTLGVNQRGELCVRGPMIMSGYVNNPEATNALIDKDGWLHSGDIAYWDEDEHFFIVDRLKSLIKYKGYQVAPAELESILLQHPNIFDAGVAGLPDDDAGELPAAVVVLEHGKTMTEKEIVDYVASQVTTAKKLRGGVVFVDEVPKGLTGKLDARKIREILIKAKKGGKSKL
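Biochemical qHTS of compounds, final roughly 60 µM downward over six points, against 10 nM purified firefly luciferase using Km concentrations of substrates (10 uM D-luciferin, 10 uM ATP) in Tris acetate pH 7.5 buffer; luminescence output.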
SMN2 splice enh – qHTS Assay for Enhancers of SMN2 Splice Variant Expression | HEK293 SMN2-luciferase splicing reporter, luminescence, 30-36 h | Potency, µM (doses to about 46.1 µM), for inactives: at the highest dose activity change, positive = activation, actives largely listed as activators | 210,000 compounds, 2.8% hits; further: % of control where 0% means no effect; nearly all actives have a fitted effect of over 55% in size
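HEK293 cells carry an SMN2 minigene-luciferase reporter in which exon 7 inclusion puts luciferase in frame. Cells were seeded at 2000 cells/well, attached for 10-12 hours, then exposed to compounds for 30-36 hours at 37C before ONE-Glo luminescence.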
ELG1 DNA repair – qHTS screen for small molecules that inhibit ELG1-dependent DNA repair in human embryonic kidney (HEK293T) cells expressing luciferase-tagged ELG1 | HEK293T ELG1-luciferase reporter, luminescence, 16 h; DNA damage induced by 5-fluorouridine | Potency, µM (highest dose often 46.1 µM), inactives show at the top dose activity change, negative = inhibition, hits mostly inhibitors | AID 504467, 2011 | 330,000 compounds, 2.3% hits; further: on the % scale 0 is the no-effect control and ±100 the full control effect; nearly all actives have a fitted effect of over 55% in size
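Step one: seed 2,000 cells per well. Step two: pin-transfer compound or DMSO alongside 5-fluorouridine. Step three: incubate 16 hr, 37 °C, 5% CO2. Step four: add ONE-Glo, wait 30 min, read luminescence.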
Rab9 promoter act – qHTS Assay for Rab9 Promoter Activators; Huh7 Rab9 promoter-luciferase reporter, luminescence, 24 h; Potency, µM (series often up to 9.22 µM), for inactives: at the top dose activation, negative = inhibition, usual class: activators; 320,000 compounds, 2.8% hits; AID 485297, 2010; further: % of control where 0% means no effect; nearly all actives have a fitted effect of over 60% in size
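Huh7 cells stably carrying Rab9 promoter–luciferase reporter, plated 1500 cells/well, compound added after 2 h and incubated 24 h at 37 °C; luciferase luminescence then read after 10 min with detection reagent.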
NPC1 promoter act – qHTS Assay for NPC1 Promoter Activators; 320,000 compounds, 2.4% hits; Huh7 NPC1 promoter luciferase reporter, 24 h; Potency, µM (top dose mostly 9.22 µM), for inactives: at the highest dose activation, usual class: activators; further: % of control where 0% means no effect; nearly all actives have a fitted effect of over 60% in size
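Stable NPC1-promoter luciferase Huh7 line; cpd (DMSO) 24 h, 37 °C, 5% CO2; Amplite luciferase reagent 10 min RT; luminescence readout. qHTS format.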
Numbers without * were called inactive; ? = inconclusive; · = no result given; [ ] = dose if it differs, or a comment. The call rests on the fitted dose curve; in most records, active means well fitted curve in the direction sought with a large enough effect; inconclusive means small, poorly fitted or top-dose-only effect, or another doubt; inactive means no such curve, though single readings can be large; an effect the other way counts as inactive or inconclusive. Potency means the concentration at half of the fitted maximal effect.

SMILES	ELG1 genotox	FLuc modulator	SMN2 splice enh	ELG1 DNA repair	Rab9 promoter act	NPC1 promoter act
CCCCCCc1cc2cc(C(N)=O)c(=N)oc2cc1O	-8%	17µM*	-2%	?	-1%	2%
COc1ccc(N2C(=O)/C(=C/c3cccs3)NC2=S)cc1	4%	?	?	21%	0%	0%
CCOCc1c(C(=O)Nc2ccc3nc(N4CCOCC4)sc3c2)oc2ccccc12	-13%	·	·	12µM*	3%	0%
CC1(C)Cc2c(c(N3CCOCC3)nc3sc4c(NN)ncnc4c23)CS1	-13%	1%	-61%	?	-15%	-9%
COCCCNC(=O)c1c[nH]c2ccc(S(=O)(=O)N3CCc4ccccc43)cc2c1=O	-9%	-13%	·	7.3µM*	-9%	-13%
Cc1cc(NC(=O)c2cc(-c3ccccc3)on2)n(-c2ccccc2)n1	0%	1%	?	2%	-1%	-2%
O=C(c1ccco1)N1CCN(C(=O)c2cnn3c(C(F)(F)F)cc(-c4cccs4)nc23)CC1	-11%	7%	·	5.8µM*	1%	-7%
CN(C)CCCNC(=O)c1cc(C(=O)c2ccc(F)cc2)c[nH]1	0%	0%	-4%	1%	-5%	-1%
O=C(NCc1cccs1)c1cc2c(s1)CCCC2	21µM*	12µM*	11µM*	?	?	?
CCn1c(C)cc(C=C2C(=O)c3ccccc3C2=O)c1C	?	0.48µM*	?	?	?	?
COc1ccc(C(=O)Nn2c(SCC(=O)NCC3CCCO3)nc3ccccc3c2=O)cc1 (stereo not given)	?	0.76µM*	-90%	?	0.4µM*	0.5µM*
Cc1ccc(NC(=S)NC(=O)c2ccccc2)cc1NC(=S)NC(=O)c1ccccc1	?	-17%	·	?	1.8µM*	?
C/C(N)=C(/C#N)C(=O)CSc1ccc2c(c1)OCCO2	?	12µM*	13µM*	?	2.8µM*	3.2µM*
CCCn1c(SCC(=O)Nc2cccnc2Cl)n[nH]c1=O	1%	·	·	?	·	·
CCN(CC)C(=O)[C@H]1C[C@H](CC(=O)NCCCOC)C(=O)N2CCc3c([nH]c4cc(-c5ccco5)ccc34)[C@]12C	-1%	·	·	-25%	·	·
CC(C)(C)C1=CC(=Nc2ccccc2N)C=C(C(C)(C)C)C1=O	1%	0%	2%	3%	-8%	-1%
O=c1[nH]c2ccccc2c(O)c1-c1ccccc1[N+](=O)[O-]	3%	-14%	2%	9%	0%	-4%
CCOc1ccc(NC(=O)Nc2cccnc2)cc1	?	7.6µM*	·	?	3.5µM*	?
CCc1ccc(C(=O)NC(=S)NCc2cccnc2)cc1	-4%	?	·	17%	-3%	2%
C/C(=N\Nc1nc(N2CCOCC2)nc(N2CCOCC2)n1)c1cccs1	-2%	2%	-3%	-3%	-8%	0%
O=C(COc1ccccc1[N+](=O)[O-])Nc1ccc(Br)cc1	?	9.5µM*	·	?	3.2µM*	?
CC1CCN(c2oc(-c3ccc(COc4ccc(Cl)cc4)o3)nc2C#N)CC1	·	-2%	·	·	·	·
Nn1cnc2scc(-c3ccco3)c2c1=O	2%	-1%	·	-7%	-2%	-7%
COc1ccc(-c2csc(NC(=O)C3CC(=O)N(Cc4ccccc4)C3)n2)cc1OC (stereo not given)	-18%	9%	·	12µM*	-11%	1%
Cc1ccc(N2CC(NC(=O)C(=O)c3c[nH]c4ccccc34)CC2=O)cc1 (stereo not given)	·	-4%	·	·	·	·
SMILES	ELG1 genotox	FLuc modulator	SMN2 splice enh	ELG1 DNA repair	Rab9 promoter act	NPC1 promoter act
O=[N+]([O-])c1cccc(-c2cn3ccccc3n2)c1	1%	-1%	·	-6%	-3%	-4%
Cc1cc(C)nc(/N=c2/ssnc2Cl)c1	-8%	-1%	-9%	?	13%	1%
COc1ccc2nc(/C=N/NC(=O)CCNC(=O)OC(C)(C)C)ccc2c1	8%	13µM*	·	?	?	?
COc1cccc(/C=N/NC(=O)CN(CCc2ccccc2)S(=O)(=O)c2ccc(NC(C)=O)cc2)c1	-7%	-14%	1%[1.84 µM]	23µM*	1%	-3%
CCOc1cc(/C=N/N=C/c2ccc(O)c(OCC)c2)ccc1O	-3%	3%	·	-9%	1%	2%
O=C(CCNC(=O)c1ccc(Cl)cc1)Nc1c(F)c(F)cc(F)c1F	-2%	-1%	-10%	9%	-5%	-1%
CCn1cc(C(=O)OCC(=O)Nc2cc(Cl)ccc2C)c(=O)c2ccc(C)nc21	·	-1%	1%	·	·	·
FC(F)(F)c1cc(NC2CCCCC2)ccn1	-10%	-8%	·	8.2µM*	-3%	1%
CCOC(=O)c1ccc(NC(=O)c2ccc(NS(C)(=O)=O)cc2)cc1	-3%	?	-13%	-4%	-2%	-4%
Cc1nc(N2CCN(c3ccccc3O)CC2)c2c(-c3ccccc3)csc2n1	-26%	-9%	·	18µM*	-1%	-4%
CCc1sc(C(=O)Nc2nc(C)cs2)cc1C	?	1.9µM*	·	?	?	1.3µM*
CC(C)C(NC(=O)c1ccco1)C(=O)OCC(=O)c1ccccc1 (stereo not given)	2%	17µM*	·	12%	6%	0%
CSC1=NC(NCCCO)c2c(sc3c2CC(C)(C)OC3)N1 (stereo not given)	-10%	-2%	-5%	21µM*	-4%	-2%
Cc1ccc(NC(=O)CN2C(=O)C(c3ccc(C(C)(C)C)cc3)=NC2(C)C)cc1	·	-8%	5%	·	·	·
O=C(COC(=O)c1ccco1)c1ccc(F)cc1	?	2.7µM*	·	19%	1%	0%
COC(=O)[C@@]1(Cc2ccc(OC)cc2)[C@@H]2C(=CC(=O)[C@H]2CC(=O)C(=O)N(C)C)CN1C(=O)c1ccccc1	-13%	4%	-9%	9.2µM*	2%	0%
O=C(/C=C/c1ccc(O)cc1)c1ccccc1O	·	·	-115%	·	·	·
Cc1ccc(C)c(NC(=O)c2cc3ccccn3n2)c1	9.2µM*	11µM*	13µM*	?	2.2µM*	3.5µM*
Cc1onc(-c2ccccc2)c1C(=O)NC(=S)NNC(=O)c1ccco1	2%	2%	·	23µM*	-2%	3%
